The source made the active and inactive calls. Calls come from the whole dose curve; as a rule, active = well fitted curve in the direction sought with a large enough effect in the repeat runs; inconclusive = weak or mixed curves; inactive = flat fitted curve, though single readings scatter.
Test: qHTS assay to test for compound auto fluorescence at 460 nm (blue) in HEK293 cells (AID 720678)
Settings: blue autofluorescence 405/460 nm; series mostly up to 91.3 µM; fluorescence, % of triamterene: at the top concentration
Description: National Center for Advancing Translational Sciences [NCATS]
NIH Chemical Genomics Center [NCGC]
U.S. Environmental Protection Agency [EPA]
National Institutes of Environmental Health Sciences [NIEHS]
National Toxicology Program [NTP]
U.S. Food and Drug Administration [FDA]
Compound auto fluorescence often interferes with screening of the compound library against various biological targets and signaling pathways. Some of these compounds may have fluorophoric properties. Such properties may interfere with the assay outputs resulting in false positives and/or negatives. To decrease such complications and ensure the compound activities are relevant in terms of biological response, the Tox21 10K compound library was screened for auto fluorescence.
From the fluorophores used as reporter signals in our screening assays, the auto fluorescence equivalencies of compounds against three fluorophores have been evaluated: Triamterene, Fluorescein and Rose Bengal sodium for blue, green and red fluorescence, respectively. The fluorescence intensities were measured using Excitation/Emission wavelengths at 405/460nm, 485/535nm and 540/590nm for blue, green and red labels, respectively. This assay includes the blue fluorescence data.
Tox21 Assay Protocol Summary:
2,000 HEK293 cells in 5 uL of culture medium containing 10% dialyzed FBS per well were dispensed into black wall/clear bottom 1536-well plates using a Multidrop Combi Dispenser (Thermo Scientific). The assay plates were incubated for 4-5 hr at 37C to allow cell attachment to the well bottom, followed by the transfer of 23 nL compound or DMSO vehicle by a pintool work station (Kalypsys, San Diego, CA). After the assay plates were incubated overnight at 37C and 5% CO2, fluorescence intensities in the assay plates were measured by an Envision (PerkinElmer, Shelton, CT) plate reader using three labels for measuring blue, green and red fluorescence at […] 460, 535 and 590nm respectively.
% is set by controls: 0 for no effect and ±100 for the full control effect.

| Structure (SMILES) | fluorescence, % of triamterene | outcome |
| --- | --- | --- |
| CC(C)(C)NC[C@H](O)c1ccc(O)cc1Cl | 0.124% [at 46 µM] (inactive) | – |
| CC(C)(C)C(=O)C(Cl)Cl | -0.111% (inactive) | – |
| O=C(O)C(Cl)Br (stereo not given) | -0.152% [at 95.7 µM] (inactive) | – |
| CN1C(=O)COc2c(C(=O)NC3CN4CCC3CC4)cc(Cl)cc21 (stereo not given) | -0.155% [at 46 µM] (inactive) | – |
| CCCCCCCCSC(=O)Oc1cc(Cl)nnc1-c1ccccc1 | -0.064% (inactive) | – |
| CCC1(CC)C(=O)C=CNC1=O | -0.0833% [at 46 µM] (inactive) | – |
| OCC(Cl)CCl (stereo not given) | 0.0113% (inactive) | – |
| O=C(NC(O)C(Cl)(Cl)Cl)NC(O)C(Cl)(Cl)Cl (stereo not given) | 0.0732% [at 46 µM] (inactive) | – |
| CCCCCCC(=O)CCCCCC/C=C/C[C@@H](O)[C@H](O)[C@@](N)(CO)C(=O)O | – | inactive |
| CON(C)C(=O)Nc1ccc(Br)cc1 | -0.0003% (inactive) | – |
| ClCCCCCCCl | 0.064% (inactive) | – |
| Cc1ccc(Cl)c(O)c1 | -0.112% [at 46 µM] (inactive) | – |
| O=C(Cl)OCc1ccccc1 | -0.0705% (inactive) | – |
| CCC(=O)c1ccc(Cl)cc1 | 0.0215% (inactive) | – |
| N=C(N)[Se] | 0.0309% (inactive) | – |
| C#CC(C)(C)O | -0.0352% [at 95.7 µM] (inactive) | – |
| O=c1[nH]oc2c1CCNC2 | 0.043% [at 46 µM] (inactive) | – |
| OP(O)c1ccccc1 | -0.0258% [at 95.7 µM] (inactive) | – |
| CCC1(c2ccccc2)C(=O)N(COC)C(=O)N(COC)C1=O | 0.0799% [at 46 µM] (inactive) | – |
| CC(C)[C@]12CC(=O)[C@H](C)[C@H]1C2 | 0.0568% (inactive) | – |

| Structure (SMILES) | fluorescence, % of triamterene | outcome |
| --- | --- | --- |
| CCOC(=O)C(SP(=S)(OC)OC)c1ccccc1 (stereo not given) | -0.0414% (inactive) | – |
| O=C1C2CC=CCC2C(=O)N1SC(Cl)(Cl)Cl (stereo not given) | – | inactive |
| C=C1C[C@@H]2[C@H](CC[C@]3(C)C(=O)CC[C@@H]23)[C@@]2(C)C=CC(=O)C=C12 | -0.0008% [at 46 µM] (inactive) | – |
| CCCC(C)C1(CC)C(=O)N=C(S)NC1=O (stereo not given) | -0.0142% [at 46 µM] (inactive) | – |
| C[C@@H](N)[C@@H](O)c1ccccc1 | 0.0027% [at 18.6 µM] (inactive) | – |
| CC(C)(N)Cc1ccc(Cl)cc1 | -0.193% [at 46 µM] (inactive) | – |
| CCC1(c2ccccc2)CCC(=O)NC1=O (stereo not given) | 0.155% [at 46 µM] (inactive) | – |
| CC(C)[N+](C)(CCC(C(N)=O)(c1ccccc1)c1ccccc1)C(C)C | 0.0132% [at 18.6 µM] (inactive) | – |
| Clc1nc(Cl)nc(Nc2ccccc2Cl)n1 | 0.27% (inactive) | – |
| CCN(CCO)CCn1c(Cc2ccccc2)nc2c1c(=O)n(C)c(=O)n2C | -0.326% [at 46 µM] (inactive) | – |
| CCCCCCC1CCOC1=O (stereo not given) | 0.072% (inactive) | – |
| O=C(Cl)/C=C/C(=O)Cl | -0.13% [at 95.7 µM] (inactive) | – |
| O=C(Cl)CCl | -0.214% (inactive) | – |
| CCCCCCCC(=O)Cl | 0.0534% (inactive) | – |
| CCNc1nc(NCC)nc(SC)n1 | -0.262% (inactive) | – |
| NC1(c2ccccc2)CCCCC1 | -0.0458% (inactive) | – |
| COC(=O)[C@@H](N)CCCN/C(N)=N/[N+](=O)[O-] | -0.0211% [at 46 µM] (inactive) | – |
| COc1ccccc1OC | -0.092% (inactive) | – |
| CC(C)c1ccc(O)cc1 | -0.0012% (inactive) | – |
| BrCCc1ccccc1 | -0.203% [at 95.7 µM] (inactive) | – |
